This is an account of results in PubChem BioAssay (NCI).

“And” between values parts separate entries of the source, which are not always exact repeats. Equal entries are not always repeated. This is part of a sample that, as a whole, favours compounds with a hit. Of some 83,000 tested, about 20% had one in any assay.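 Each cell line was grown in a 96-well plate and treated with one concentration of compound for 48 hours. Values below 10 were considered active.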 A number with no mark means an inactive call. The source made the active and inactive calls.

Common to all, as to experiment: NCI-60 one-dose screen, 48 h (100 = growth as untreated, 0 = no growth, -100 = all killed)
Holding throughout (conditions): 10 µM unless noted

The subject of assay [1] is NCI-H23 lung.
Assay [2] relates to NCI-H226 lung.
Assay [3] concerns NCI-H322M lung.
In assay [4] the test system is HOP-62 NSCLC.
The subject of assay [5] is NCI-H460 lung.
In assay [6] the test system is HOP-92 NSCLC.
In assay [7] the test system is NCI-H522 lung.
Assay [8] relates to A549/ATCC NSCLC.
The subject of assay [9] is 786-0 renal.
For assay [10], the system named is COLO 205 colon.

Consider `O=C(N/N=C/c1c[nH]c2ccccc12)Nc1ccccc1Cl`, for which the growth in [1] is 1.51% (active); in [2], 19.8%; in assay [3], 41.7%; in assay [4], 18.4%; in assay [5] it was 1.98% (active); in assay [6], 3.23% (active). The growth in [7] was -41.8% (active); in [8], 15.2%; in assay [9] it was -41.4% (active); in [10] it was -39.7% (active).

For the compound `O=C(O)CC1S/C(=N/N=C/c2nc3ccccc3s2)NC1=O` (configuration not stated), the growth is 96.2% in [1]; 101% in assay [2]; 106% in assay [3]; 108% in assay [4]; 94.7% in assay [5]; 136% in assay [6]. Besides, the growth in assay [7] was 104%; in [8], 96%; in [9], 80.9%; in assay [10], 135%.

Take `O=C(N/N=C/c1ccc(Br)o1)c1[nH]c2ccc(Br)cc2c1-c1ccccc1`: the growth was -37% (active) in assay [1]; -42.6% (active) in assay [2]; 15% in assay [3]; -28.6% (active) in assay [4]; -63% (active) in assay [5]; -4.09% (active) in assay [6]. The growth in [7] was -61.5% (active); in assay [8], -4.05% (active); in assay [9] it was -52.7% (active); in [10], -13.5% (active).

On to `COc1cccc(/C=C/c2nc3ccccc3c(=O)n2CC(=O)Nc2ccccc2)c1`, for which the growth in assay [1] was 59.2%; in assay [2], 13.9%; in assay [3] it was 72.3%; in assay [4] it was 4.65% (active); in assay [5], 51.4%; in assay [6], 19.5%. In addition, the growth was 53.3% in [7], 16.9% in assay [8], -8.65% (active) in [9] and 75.5% in [10].

In the case of `Cc1ccc2nc(NC(=O)Nc3cccc(Cl)c3)sc2c1`, the growth in [1] is 93.8%; in assay [2], 96.4%; in assay [3], 93.7%; in [4], 111%; in assay [5], 99.1%; in [6], 119%. The growth in assay [7] is 94%; in [8] it was 106%; in assay [9], 107%; in assay [10], 117%.

As to `O=C(Nc1ccc(-c2ccc3c(c2)NC(=O)/C3=C\c2ccc[nH]2)cc1)Nc1cccc(Cl)c1`, the growth in assay [1] was -57.4% (active); in assay [2], 2.01% (active); in assay [3], 14.1%; in [4], -29.6% (active); in assay [5] it was 1.16% (active); in assay [6] it was 41.5%. Moreover, the growth is -51.7% (active) in assay [7], -3.34% (active) in [8], -41.6% (active) in assay [9] and -58.6% (active) in assay [10].

In the case of `Clc1ccc(Nc2nnc(-c3c[nH]c4ccccc34)o2)cc1`, the growth in assay [1] was 77.9%; in assay [2] it was 66.7%; in [3], 91.3%; in assay [4], 67.8%; in [5], 83%; in assay [6], 70.9%. For the same compound, the growth was 24.2% in assay [7], 68.6% in [8], 90.1% in [9] and 116% in assay [10].

`NS(=O)(=O)c1ccc(Nc2nc(N/N=C/c3cc(Br)c(O)c(Br)c3)nc(Nc3ccccc3)n2)cc1`: the growth in [1] is 27.7%; in assay [2], 54.7%; in [3], 37.6%; in [4] it was 27%; in [5], 99.8%; in assay [6] it was -4.41% (active). For the same compound, the growth is 49.4% in assay [7], 97.6% in assay [8], 25.1% in assay [9] and 88% in assay [10].

`Nc1cc(-c2c[nH]c3ccc(F)cc23)nc2cc(-c3c[nH]c4ccccc34)nn12`: the growth in assay [1] was -12.7% (active); in [2], 52.9%; in assay [3], 30.2%; in [4] it was 1.04% (active); in [5], 3.08% (active); in [6], -9.18% (active). In addition, the growth in [7] was -49.9% (active); in assay [8], 9.83% (active); in assay [9], -81% (active); in [10] it was -88.8% (active).

Take `Cc1ccc(N=Nc2c(N)nn3c(-c4cc5cc(Br)ccc5oc4=O)ccnc23)cc1`: the growth in assay [1] is 21.7%; in [2] it was -26.3% (active); in [3], 83.6%; in assay [4], 47.7%; in assay [5] it was 34.9%; in assay [6] it was 73.6%. Besides, the growth was 11.7% in assay [7], 113% in assay [8], 56.8% in [9] and 100% in [10].

For `CC(=O)c1ccc2c(N)c(C(=O)Nc3ccc(C(F)(F)F)cc3)sc2n1`, the growth in assay [1] was 41.7%; in [2] it was 59.1%; in assay [3] it was 83.2%; in assay [4] it was 58.6%; in assay [5], 72.8%; in [6], 67.1%. Also, the growth is 59.8% in assay [7], 78.5% in [8], 78.1% in assay [9] and 83.4% in assay [10].

Regarding `COc1cc(CNC(=O)C[C@H](C)CCC=C(C)C)ccc1OCc1cn(-c2ccccc2Cl)nn1`, the growth in [1] is 64.5%; in assay [2], 59.7%; in assay [3], 91.3%; in [4], 79.3%; in [5], 78.4%; in assay [6], 79.4%. Further, the growth in assay [7] was 51.4%; in [8], 64.1%; in assay [9] it was 87.7%; in [10] it was 71.7%.

As for `O=C(NNC(=S)NC(=O)c1ccccc1)c1ccc(OCc2nc3ccc(Cl)cc3[nH]2)cc1`, the growth in assay [1] is -71.3% (active); in assay [2], -43.9% (active); in assay [3], -41.5% (active); in [4], -64.3% (active); in [5], 11.6%; in assay [6] it was -10.8% (active). Moreover, the growth in [7] was 1.39% (active); in assay [8] it was -29.2% (active); in assay [9], 0.779% (active); in assay [10] it was -22.5% (active).

For `COc1ccc(-c2nc3ccc(-c4nnc(SCc5ccccc5)o4)cc3[nH]2)cc1`, the growth is 8.09% (active) in [1]; -76.5% (active) in assay [2]; 0.722% (active) in assay [3]; -72.7% (active) in assay [4]; -15.7% (active) in [5]; 20.9% in assay [6]. The growth is -16.2% (active) in [7], -5.6% (active) in [8], -62.5% (active) in assay [9] and 44.6% in [10].

Regarding `CN(C)C(=O)c1cc(-c2ccc3ncnc(N4CCc5cc(F)c(Cl)cc54)c3c2)cnc1N`, the growth in assay [1] is -18.1% (active); in assay [2] it was -25.4% (active); in [3], -64.2% (active); in assay [4], -32.6% (active); in [5], 3.44% (active); in assay [6], -45.7% (active). For the same compound, the growth was -13.4% (active) in [7], -66.9% (active) in assay [8], -82.2% (active) in assay [9] and -76.5% (active) in assay [10].

Consider `CS(=O)(=O)Nc1cccc(-n2c(COc3ccc(OC(F)(F)F)cc3)nc3ccccc32)c1`, for which the growth was 84.7% and 104% in assay [1]; 83.3% and 103% in assay [2]; 101% and 121% in assay [3]; 96.2% and 97.2% in assay [4]; 110% in assay [5]; 59.6% and 108% in assay [6]. Further, the growth in [7] was 84.8% and 101%; in [8], 96.1% and 111%; in assay [9], 110% and 103%; in assay [10], 100% and 113%.

As to `Cc1ccc(C(=O)Nc2cc(-c3ccncc3)cc(C(F)(F)F)c2)cc1C#Cc1cnc2cccnn12`, the growth is 35.5% in [1]; 27.9% in assay [2]; 79% in assay [3]; 44.3% in assay [4]; 51.8% in assay [5]; 31.7% in [6]. Further, the growth in [7] is 33.1%; in assay [8] it was 48.6%; in [9], 46.3%; in assay [10] it was 32.3%.

As for `COC(=O)c1cc(C(=O)CBr)n2c1ccc1c3ccccc3ccc12`, the growth in [1] is 51.4%; in assay [2] it was 53.4%; in assay [3] it was 82.8%; in [4], 48.9%; in assay [5], 39.4%; in assay [6], 53.2%. Further, the growth in assay [7] is 59.1%; in assay [8] it was 31.3%; in [9], 52.1%; in assay [10] it was 38.7%.

On to `O=C1Nc2cc(-c3ccc(NS(=O)(=O)c4ccc(C(F)(F)F)cc4)cc3)ccc2/C1=C/c1ccc[nH]1`, for which the growth in assay [1] is 11%; in [2] it was 49.7%; in assay [3] it was 44%; in assay [4] it was 43.5%; in assay [6] it was 42.8%; in assay [7], -18.4% (active). Further, the results for the growth in [8], in assay [9] and in assay [10] were 18.7%, 40.8% and 23.9%, respectively.

`O=C(CSc1nc2sc3c(c2c(=O)n1-c1ccc(Cl)cc1)CCCC3)N/N=C/C=C/c1ccccc1`: the growth in [1] was -74.7% (active); in [2], -36.1% (active); in [3], 34.8%; in assay [4], -71.3% (active); in assay [6], 9.97% (active); in [7], 2.3% (active). For the same compound, the growth in assay [8] is -18.3% (active); in assay [9], -45.2% (active); in assay [10], -45.4% (active).

As to `CCOc1ccccc1[C@H]1C(C(=O)c2ccc(Cl)cc2)C2(N[C@@H]1c1ccccc1)C(=O)Nc1ccc(Cl)cc12` (some centres not stated), the growth is 21.5% in [1]; 20.3% in assay [2]; 48.7% in assay [3]; 42.6% in assay [4]; 2.97% (active) in assay [6]; 34.1% in assay [7]. Moreover, the results for the growth in assay [8], in assay [9] and in [10] were 40.5%, 35% and 15.3%, respectively.

Consider `COc1cc(CNC(=O)C[C@H](C)CCC=C(C)C)ccc1OCc1cn(-c2ccc(Br)cc2)nn1`, for which the growth in assay [1] is 60.1%; in assay [2], 70.2%; in [3] it was 99.6%; in assay [4], 65.1%; in [6], 45.9%; in [7] it was 41.6%. The growth was 78.6% in [8], 68.7% in [9] and 113% in assay [10].

`O=Cc1cncc(-c2ccc3ncnc(N4CCc5cc(F)c(Cl)cc54)c3c2)c1`: the growth is 44.6% in [1]; 10.8% in [2]; 0.287% (active) in assay [3]; 51.9% in assay [4]; -4.62% (active) in assay [6]; 59% in [7]. Further, the growth in [8] is 21.6%; in [9], 18%; in [10], 99.7%.

Regarding `Oc1cncc(-c2ccc3ncnc(N4CCc5cc(F)c(Cl)cc54)c3c2)c1`, the growth in [1] was 47.8%; in assay [2], 42.2%; in assay [3], 54.4%; in [4], 49.5%; in assay [6] it was 40.9%; in assay [7], 68.4%. The values for the growth in assay [8], in [9] and in assay [10] were 40.4%, 35.4% and 77%, respectively.

On to `Cc1[nH]nc2ccc3nc(-c4cn[nH]c4C(F)(F)F)c4c(c3c12)CCCC4`, for which the growth is -8.3% (active) in assay [1]; -5.98% (active) in assay [2]; 2.15% (active) in assay [3]; 5.21% (active) in assay [4]; -18.3% (active) in assay [6]; -54% (active) in assay [7]. The growth in assay [8] is -2.97% (active); in assay [9], -21.2% (active); in assay [10], -18.6% (active).

Consider `CS(=O)(=O)c1ccc(-n2nc(C(=O)NCc3ccccc3)cc2-c2ccc(Cl)cc2)cc1`, for which the growth in [1] was 89.9%; in assay [2] it was 85%; in assay [3], 88.1%; in assay [4], 106%; in [6] it was 88.1%; in assay [7], 58.7%. Also, the growth in assay [8] is 70%; in assay [9], 71%; in [10], 107%.
